This is a sample that favours compounds with a hit; in the whole collection about 1.1% have one here.
TNAP act DEA = human TNAP activation, intermediate phosphate acceptor; 64,000 tested, under 10 active; AID 813; purified TNAP, CDP-star luminescence, 100 mM DEA, 30 min; hits give high values; scale: 0 levamisole-inhibited, 1 vehicle-only enzyme; P05186; activation factor at 20 µM;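 active = activation factor of at least 2 at 20 µM, relative to controls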
Hsp90 inh = displaces geldanamycin probe from tumor Hsp90; NCI-N417 lysate Hsp90, Cy3B-geldanamycin FP displacement; P07900; 64,000 tested, 0.35% active; inhibition, % at 30 µM;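 active = inhibition above 50%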;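 also: 0% = tracer plus lysate wells and 100% = tracer alone without lysate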
HePTP inhibitor = blocks human HePTP tyrosine phosphatase; recombinant HePTP phosphatase activity, OD absorbance; inhibition, % at 20 µM; 110,000 tested, 0.64% active; AID 521; in the data active = inhibition above about 50%;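 also: plate controls were vehicle for no effect and reference inhibitor for full effect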
Target sequence (P35236 whole entry, looked up): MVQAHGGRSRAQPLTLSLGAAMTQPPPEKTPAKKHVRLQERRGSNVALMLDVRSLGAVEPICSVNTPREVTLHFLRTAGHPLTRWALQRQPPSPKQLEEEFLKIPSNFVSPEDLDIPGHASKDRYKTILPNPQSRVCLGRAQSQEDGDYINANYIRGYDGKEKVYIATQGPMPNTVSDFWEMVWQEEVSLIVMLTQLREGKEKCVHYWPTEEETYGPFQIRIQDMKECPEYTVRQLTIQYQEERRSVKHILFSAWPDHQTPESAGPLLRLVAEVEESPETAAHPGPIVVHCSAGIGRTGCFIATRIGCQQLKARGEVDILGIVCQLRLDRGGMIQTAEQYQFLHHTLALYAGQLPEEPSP
MT1-MMP txn act = activates MT1-MMP transcription; HT1080 MT1-MMP promoter luciferase reporter, luminescence, overnight; hits give high values; activation factor at 10 µM; 86,000 tested, 0.16% active; AID 750;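 active = activation factor of at least 2 for MT1-MMP transcription at 10 µM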
E coli RNAP = Escherichia coli RNA polymerase inhibition | P0A8V2 | E. coli RNA polymerase, fluorescence transcription assay | inhibition, %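 (tested at 10 µM)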 | 62,000 tested, 0.2% active; in the data active = inhibition above about 20%;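 also: 0% = enzyme without compound and 100% = no enzyme blank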
HER2 expr 66K = Her2 kinase expression inhibition | HER2 level % of control, % at 10 µM | 65,000 tested, 0.69% active | AID 645 | SKBR-3 HER2 protein level, AlphaScreen, 18-24 h; hits give low values | P04626;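 active = HER2 level under 5% of the carrier-only control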;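 also: 100% = DMSO carrier and 0% = 500 nM PU-H71 HSP90 inhibitor; lower value means stronger loss of Her2 protein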
Numbers without * were called inactive; ! = not confirmed by another sample.

CC(C(=O)NCc1cccs1)n1cccc1 (stereo unspecified) was read as TNAP act DEA 0.9, Hsp90 inh -1, HePTP inhibitor 7, MT1-MMP txn act 0.9, E coli RNAP 2 and HER2 expr 66K 99.
Screening Cc1ccc(N(CC(=O)NC2CC3CCC2C3)S(C)(=O)=O)cc1C (stereo unspecified) returned TNAP act DEA 0.9, HePTP inhibitor 4, MT1-MMP txn act 1, E coli RNAP 1 and HER2 expr 66K -28*.
COc1cc(/C=C2/SC(=S)NC2=O)cc(Cl)c1OCc1ccc(Cl)cc1Cl was read as HePTP inhibitor 102*.
`O=C(Nc1ccc(Br)cc1F)c1cc(-c2ccccc2)nc2ccccc12` gave HePTP inhibitor 2.
`C=CCc1cccc2cc(C(=O)NC)c(=O)oc12` gave TNAP act DEA 0.9, Hsp90 inh -7, HePTP inhibitor -3, MT1-MMP txn act 1.1, E coli RNAP 3 and HER2 expr 66K -18*.
`Cn1c(Cn2c(=O)sc3ccccc32)nnc1SCC(=O)N1CCOCC1` gave TNAP act DEA 1, Hsp90 inh -1, HePTP inhibitor -4, MT1-MMP txn act 1.1, E coli RNAP 4 and HER2 expr 66K 89.
CNC(=O)c1ccc(Nc2nnc(C)c3ccccc23)cc1 was read as MT1-MMP txn act 0.9.
Screening CC(C)(C)n1ncc2c(=O)n(CC(=O)Nc3ccc4c(c3)OCO4)cnc21 returned TNAP act DEA 1, Hsp90 inh -4, HePTP inhibitor -9, MT1-MMP txn act 1.2, E coli RNAP 8 and HER2 expr 66K 99.
`CCOC(=O)c1ccc(-n2c(-c3ccccc3)nc3ccccc3c2=O)cc1` gave HePTP inhibitor 98*.
COc1ccc(-c2noc(C3CCCN(C(=O)c4ccccc4OC)C3)n2)cc1OC (stereo unspecified) was read as TNAP act DEA 0.9, Hsp90 inh -1, HePTP inhibitor -8, MT1-MMP txn act 1.4, E coli RNAP 6 and HER2 expr 66K 46.
CCC1=NN2C(=N)/C(=C/c3ccc(OC(=O)c4ccc(F)cc4)c(OC)c3)C(=O)N=C2S1 was read as HePTP inhibitor 8.
`CCOc1ccc(/C=N\NC(=O)c2cncc(Br)c2)cc1` gave HePTP inhibitor -16.
`O=[N+]([O-])c1cccc(CN2CCN(S(=O)(=O)c3ccc(Cl)cc3)CC2)c1` gave HePTP inhibitor 102*.
`COc1ccc(-c2nnc3c4ccccc4c(C)nn23)cc1` gave MT1-MMP txn act 2*.
Screening O=C(CN1C(=O)/C(=C/c2ccccc2Cl)SC1=S)Nc1ccc(C(=O)O)cc1 returned HePTP inhibitor 96*.
`C=CCn1c(SCC(=O)Nc2ccc(C(=O)OCC)cc2)nnc1-c1cccs1` gave TNAP act DEA 1, Hsp90 inh -3, HePTP inhibitor -2, MT1-MMP txn act 1.1, E coli RNAP 10 and HER2 expr 66K 40.
Screening O=C(N/N=C/c1ccc(OC(=O)c2ccc(Br)cc2)cc1)c1cccc([N+](=O)[O-])c1 returned HePTP inhibitor 52*.
`O=C(O)c1ccc(/C=C2\SC(=O)N(c3ccc(F)cc3)C2=O)cc1` gave HePTP inhibitor 100*.
For Cc1ccc(CN2CCN(/N=C/C=C\c3ccco3)CC2)cc1 the results were HePTP inhibitor 103*.
CC(C)CCOc1ccc(CN=C(N)N=C(N)N)cc1Cl was read as HePTP inhibitor 13.
Cc1c(/C=C/C(=O)c2ccc(Cl)s2)cnn1C was read as MT1-MMP txn act 2.4*.
Cc1cc(C)cc(N2C(=O)NC(=O)/C(=C\c3ccc([N+](=O)[O-])o3)C2=O)c1 was read as HePTP inhibitor 84*.
Cc1cc(C)c2c(c1)=C(c1sc(=S)[nH]c1O)C(=O)N=2 was read as HePTP inhibitor 3.
`COC(=O)c1ccc(C(=O)OC)c(NC(=O)CCC(=O)O)c1` gave TNAP act DEA 1, Hsp90 inh 0, HePTP inhibitor 102*!, MT1-MMP txn act 1, E coli RNAP 4 and HER2 expr 66K 116.
Screening CCn1c(CSc2nnc(-c3cccnc3)n2-c2ccccc2C)nc2cc(C(=O)O)ccc21 returned TNAP act DEA 0.8, Hsp90 inh 145*, HePTP inhibitor -1, MT1-MMP txn act 1, E coli RNAP 0 and HER2 expr 66K 93.
O=C(Nc1ccc(NC(=O)c2ccccc2[N+](=O)[O-])cc1)c1ccccc1 was read as HePTP inhibitor -3.
`Cc1ccc(S(=O)(=O)NCc2nnc(NC(=O)c3ccc(Br)cc3)s2)cc1` gave HePTP inhibitor 58*.
Screening Cc1ccc(S(=O)(=O)Nc2ccnc3ccccc23)cc1 returned MT1-MMP txn act 1.2.
`CCOc1cc(C(=O)Nc2ccc(OCc3ccccc3)cc2)cc(OCC)c1OCC` gave HePTP inhibitor 3.
Screening O=C(CSc1nsc(SCC(=O)Nc2ccc(Cl)c(Cl)c2)n1)Nc1ccc(Cl)c(Cl)c1 returned HePTP inhibitor 2.
CCOC(=O)N1CCC(n2c(=S)[nH]c3cc(OCC)c(OCC)cc3c2=O)CC1 was read as TNAP act DEA 1, Hsp90 inh 0, HePTP inhibitor -4, MT1-MMP txn act 1, E coli RNAP -2 and HER2 expr 66K 0.2*.
`CCCCC(=O)N1CCCC(C(=O)OCC)C1` (stereo unspecified) gave MT1-MMP txn act 1.1.
`Cc1cccc(N(CC(=O)NCc2ccc3c(c2)OCO3)C(=O)CCC(=O)Nc2ccccn2)c1` gave TNAP act DEA 1, Hsp90 inh 1, HePTP inhibitor 8, MT1-MMP txn act 1.1, E coli RNAP 5 and HER2 expr 66K -30*.
Screening COc1ccc2c(c1OC)C(=O)OC2Nc1ccccc1S(=O)(=O)C(F)F (stereo unspecified) returned TNAP act DEA 0.9, Hsp90 inh -4, HePTP inhibitor 4, MT1-MMP txn act 1.2, E coli RNAP 4 and HER2 expr 66K -21*.
O=C(Nc1nc(-c2ccc3c(c2)OCO3)cs1)C1COc2ccccc2O1 (stereo unspecified) was read as TNAP act DEA 0.9, Hsp90 inh 91*, HePTP inhibitor 11, MT1-MMP txn act 1.1, E coli RNAP 6 and HER2 expr 66K 69.
Screening CCn1c(CSc2nnc3ccccn23)nc2cc(C(=O)O)ccc21 returned TNAP act DEA 1, Hsp90 inh 138*, HePTP inhibitor 8, MT1-MMP txn act 1.2, E coli RNAP 8 and HER2 expr 66K 107.
CCC1S/C(=N/C(=O)NC2CCCCC2)NC1=O (stereo unspecified) was read as MT1-MMP txn act 1.2.
For Cc1ccc(O)c(-c2cc(-c3cccc(F)c3)n[nH]2)c1 the results were MT1-MMP txn act 2.1*.
COc1ccc(OC)c(/C=C/C(=O)c2c(-c3ccccc3)c3cc(Cl)ccc3[nH]c2=O)c1 was read as HePTP inhibitor -8.
CCn1cc(C(=O)NCc2ccco2)c(=O)c2cc(S(=O)(=O)N3CCCCCC3)ccc21 was read as TNAP act DEA 0.9, Hsp90 inh 2, HePTP inhibitor -10, MT1-MMP txn act 0.7, E coli RNAP -5 and HER2 expr 66K 85.
